Assay [1] has as its system Human papillomavirus type 1a protein E7 (residues 44-93). The assay is described as follows: HPV1a E7 fragment binders on microarrays, primary screen, biochemical, small-molecule microarray, residues 44-93, 635 nm fluorescence (AID 1108).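 Note: E7 fragment applied at 1 µg/mL in TBST for 1 h at 4 C; score combines spot fluorescence with its signal to noise ratio.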 The conditions noted are these: small-molecule microarray binding, fluorescence 635 nm; higher = more signal.
Assay [2] in a line: modulators of HCV replicon luciferase signal, primary screen, HCV replication inhibitor project, Huh7 cells, luciferase reporter (AID 1109).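 Note: huh7 hepatoma cells harbouring a luciferase neomycin HCV replicon reporter; luciferase luminescence as measure of HCV replicon replication; test concentration not given here.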 Particulars: 48 h, higher = more signal. Background: Replicon systems follow genome replication, usually without infectious particles.
Assay [3] addresses Left-right determination factor 2 (Homo sapiens) (UniProt O00292). The assay is described as follows: LEFTY2 binders on small-molecule microarrays, primary screen, biochemical, small-molecule microarray, 635 nm fluorescence scan (AID 1110). The conditions noted are these: LEFTY2 binding, higher = more signal.
For assay [4], the target named is Calmodulin-1 (Homo sapiens) (UniProt P0DP23). The assay is described as follows: CALM1 binders on microarrays, EGTA buffer, profiling panel, biochemical, small-molecule microarray, Cy5-labelled CALM1 (AID 1111).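 Note: labelled calmodulin applied in Tris saline Tween buffer holding calcium plus EGTA and DTT.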 The conditions noted are these: Cy5-CALM1 binding fluorescence, higher = more signal.
Assay [5] shares this target. The assay is described as follows: calcium-bound CALM1 binders on microarrays, profiling panel, artefact control for SMM control-protein annotation, biochemical, small-molecule microarray, Cy5-labelled CALM1, plus calcium (AID 1112).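 Note: score merges spot fluorescence with signal to noise from triplicate slides.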 Particulars: Cy5-CALM1 binding fluorescence, higher = more signal.
The nature of assay [6]: small-molecule microarray binders of probe aWnt5a, primary screen, biochemical, biotinylated probe, 635/667 nm fluorescence (AID 1113).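 Note: score merges 667 nm fluorescence intensity with signal-to-noise per printed feature.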 Particulars: higher = more signal.
Assay [7] can be described thus: small-molecule microarray binders of probe aShh, primary screen, biochemical, biotinylated probe, 635/667 nm fluorescence (AID 1114).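 Note: probe is biotin-labelled aShh protein from a stem cell growth factor screen; measures binding of labelled protein to compounds printed on the slide; score merges feature fluorescence at 667 nm with signal-to-noise.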 Particulars: higher = more signal.
A short description of assay [8]: small-molecule microarray binders of probe aNog, primary screen, biochemical, biotinylated probe, 635/667 nm fluorescence (AID 1115).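 Note: probe is biotinylated aNog protein used at 0.15 µg/mL for 1 h at 4 C; z-score combines 667 nm fluorescence of each spot with its signal to noise.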 The conditions noted are these: higher = more signal.
Assay [9] has as its target Torsin-1A-interacting protein 1 (Homo sapiens) (UniProt Q5JTV8). The assay is described as follows: LAP1 binders from COS7 cell lysate, primary screen, small-molecule microarray, 635/667 nm fluorescence (AID 1116). The conditions noted are these: COS7-hLAP1 lysate binding, 635 nm fluorescence, higher = more signal.
Assay [10] deals with Alpha-bungarotoxin (Bungarus multicinctus) (UniProt P60615). The assay is described as follows: alpha-bungarotoxin binders on microarray, profiling panel, artefact control for SMM control protein annotation, biochemical, small-molecule microarray, Alexa647 label, 635/667 nm fluorescence (AID 1117). The conditions noted are these: alpha-BTX-A647 binding fluorescence, higher = more signal.
Alpha-bungarotoxin (Bungarus multicinctus), sequence (P60615 whole entry, looked up): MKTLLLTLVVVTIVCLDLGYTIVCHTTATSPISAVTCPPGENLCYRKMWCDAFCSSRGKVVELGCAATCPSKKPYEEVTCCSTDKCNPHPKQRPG

Torsin-1A-interacting protein 1 (Homo sapiens), sequence (Q5JTV8 whole entry, looked up): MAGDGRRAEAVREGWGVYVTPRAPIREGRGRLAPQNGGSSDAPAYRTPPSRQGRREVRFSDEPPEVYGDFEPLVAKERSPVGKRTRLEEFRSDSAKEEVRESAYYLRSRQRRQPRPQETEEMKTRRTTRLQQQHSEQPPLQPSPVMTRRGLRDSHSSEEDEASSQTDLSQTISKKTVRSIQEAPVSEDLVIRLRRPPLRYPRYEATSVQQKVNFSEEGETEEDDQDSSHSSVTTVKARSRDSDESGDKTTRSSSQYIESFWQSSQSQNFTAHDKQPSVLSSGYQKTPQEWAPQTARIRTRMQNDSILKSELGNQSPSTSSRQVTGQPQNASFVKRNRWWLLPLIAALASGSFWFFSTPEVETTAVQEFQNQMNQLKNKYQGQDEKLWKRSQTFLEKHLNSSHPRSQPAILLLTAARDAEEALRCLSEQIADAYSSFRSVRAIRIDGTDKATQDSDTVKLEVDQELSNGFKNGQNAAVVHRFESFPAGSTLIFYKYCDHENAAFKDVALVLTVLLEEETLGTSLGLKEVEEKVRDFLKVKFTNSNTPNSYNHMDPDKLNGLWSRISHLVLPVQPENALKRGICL
Left-right determination factor 2 (Homo sapiens), sequence (O00292 whole entry, looked up): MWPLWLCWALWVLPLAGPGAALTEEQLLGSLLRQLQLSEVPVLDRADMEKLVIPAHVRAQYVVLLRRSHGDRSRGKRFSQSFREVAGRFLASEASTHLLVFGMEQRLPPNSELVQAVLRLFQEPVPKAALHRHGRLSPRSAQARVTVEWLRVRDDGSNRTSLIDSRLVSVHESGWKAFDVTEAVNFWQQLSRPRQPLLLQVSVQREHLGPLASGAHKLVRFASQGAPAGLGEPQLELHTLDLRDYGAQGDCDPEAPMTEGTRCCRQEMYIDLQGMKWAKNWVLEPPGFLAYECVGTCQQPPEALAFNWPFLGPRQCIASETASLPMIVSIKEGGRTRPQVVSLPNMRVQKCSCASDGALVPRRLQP

With `C=CCOC(=O)[C@H]1[C@@H]2C(=O)O[C@@H](c3ccccc3)[C@@H](c3ccccc3)N2[C@@H](c2ccc(OCCOC(=O)[C@H]3C[C@H]4C(=O)N[C@@H](CCCC[N+](C)(C)C)C(=O)N4[C@H]3c3ccc(O)cc3)cc2)[C@]12C(=O)Nc1ccccc12`, the composite z-score in assay [1] was 0.411; in assay [3], -0.196; in [4] it was -0.217; in assay [5] it was -0.687; in assay [6], -0.148; in [7], 0.0469. The composite z-score in [8] is -0.32; in assay [9], 0.569; in [10] it was 0.717. The same compound registered a z-score in assay [2] of -0.581.
As to `CCCNC(=O)[C@@]1(c2ccc([N+](=O)[O-])cc2)CC(=O)N(CC23CC4CC(CC(C4)C2)C3)[C@@H]1c1ccc(CO)cc1I`, the composite z-score in [1] is 0.0836; in assay [3], 0.152; in [4] it was 0.838; in assay [5], 0.94; in assay [6], -0.0303; in assay [7], 0.166. The figures for the composite z-score in [8], in [9] and in assay [10] were 0.431, -0.421 and 0.695, respectively. The z-score in [2] is -3.32.
In the case of `C=CCN1C(=O)[C@]2(COC(c3ccc(OCCCO)cc3)=N2)Cc2ccccc21`, the composite z-score in assay [1] was 1.17; in assay [3] it was -0.352; in assay [4], -0.0567; in [5] it was 0.0613; in [6], 0.227; in assay [7], 0.0253. Besides, the values for the composite z-score in [8], in assay [9] and in assay [10] were 0.795, 2.59 and 1.48, respectively. In addition, in [2], the z-score was -0.347.
`C=CCN1C(=O)[C@]2(Cc3ccccc31)N=C(c1ccc(OCCCO)cc1)O[C@@H]2c1ccccc1`: the composite z-score is 1.41 in [1]; 0.319 in assay [3]; 0.731 in [4]; -0.313 in assay [5]; 0.219 in assay [6]; -0.108 in [7]. For the same compound, the figures for the composite z-score in [8], in assay [9] and in [10] were 0.431, 1.75 and 0.152, respectively. Moreover, in assay [2], the z-score is -2.74.
For `CCCC[C@@H]1C[C@H]1[C@@H](NC(=O)c1ccccc1)c1ccc(-c2ccccc2)cc1`, the composite z-score is 1.34 in assay [1]; 0.0692 in assay [3]; 0.232 in [4]; 0.596 in assay [5]; 0.0375 in [6]; 0.1 in assay [7]. In addition, the figures for the composite z-score in assay [8], in assay [9] and in assay [10] were -0.421, 0.0036 and 0.805, respectively. Further, the z-score in assay [2] was -2.9.
`CC[C@@H]1C=C(C(=O)O)[C@H](c2ccc(C(C)C)cc2)N1S(=O)(=O)c1ccc(C)cc1`: the composite z-score in [1] was found to be 1.27; in [3] it was 0.615; in assay [4], 2.38; in [5], 0.692; in assay [6], 0.019; in assay [7] it was 0.519. In addition, the composite z-score in [8] is -0.443; in assay [9], 2.19; in [10], 2.12. In [2], this compound registered a z-score of -0.868.
With `[N-]=[N+]=NCc1ccccc1C[C@]1(C(N)=O)N=C(c2ccc(OCCCO)cc2)O[C@H]1c1ccccc1N=[N+]=[N-]`, the composite z-score in assay [1] turned out to be 1.4; in assay [3] it was 0.308; in [4], 1.18; in [5] it was 0.596; in assay [6] it was 0.193; in assay [7], 0.232. The composite z-score was determined as 1.08 in assay [8], 1.71 in assay [9] and 1.24 in [10]. The compound further returned a z-score in assay [2] of -0.507.
Consider `OCCCc1cc[n+](Cc2cccc(OC(F)(F)F)c2)cc1`, for which the composite z-score is 1.47 in assay [1]; 0.208 in assay [3]; 0.66 in [4]; 0.56 in assay [5]; -0.0758 in [6]; 0.199 in [7]. Moreover, the composite z-score in [8] amounted to 0.134; in [9], 0.925; in [10], 0.718. Further, the z-score in assay [2] is 0.242.
On to `COc1cc2c(cc1O)C(c1ccc(CN3CCCC3)cc1)N(Cc1sc3ccccc3c1Cl)CC2` (stereo not given), for which the composite z-score is 0.573 in assay [1]; 0.82 in assay [3]; 0.26 in assay [4]; -0.935 in [5]; -0.0036 in assay [6]; -0.0626 in [7]. Also, the composite z-score in assay [8] came out at 0.151; in assay [9], 0.0494; in [10], 0.518. Moreover, the z-score in assay [2] is -2.57.
For the compound `NC(=O)[C@@]1(CCS(=O)(=O)c2ccccc2)N=C(c2ccc(OCCCO)cc2)O[C@H]1c1ccccc1`, the composite z-score is 1.49 in assay [1]; -0.38 in [3]; 1.37 in assay [4]; 0.699 in [5]; 0.0845 in [6]; 0.396 in [7]. The composite z-score in [8] is 1.28; in assay [9] it was 1.89; in assay [10], 1.42. The compound also came in with a z-score in assay [2] of -2.05.
As for `COc1ccc([Si](C)(C)[C@@H]2[C@@H](CC(=O)N3Cc4ccccc4C[C@H]3CO)O[C@]3(C(=O)N(Cc4cccc(N5C(=O)COc6ccccc65)c4)c4ccccc43)[C@H]2C)cc1`, the composite z-score in assay [1] is 1.2; in [3], 0.806; in assay [4] it was 1.39; in [5], 0.0626; in assay [6] it was -0.103; in assay [7], -0.214. The values for the composite z-score in [8], in [9] and in assay [10] were -0.253, 0.875 and 0.875, respectively. Moreover, the z-score in [2] was -3.61.
